The record followed here is PubChem BioAssay (NCI).

What all share (assay): NCI-60 one-dose screen, 48 h (100 = growth as untreated, 0 = no growth, -100 = all killed)
One assay has as its system DU-145 prostate. Conditions: 10 µM unless noted.
Another assay has as its system K-562 leukemia. Particulars: 10 µM unless noted.
The subject of the next assay is MALME-3M melanoma. Conditions: 10 µM unless noted.
The subject of another assay is MDA-MB-231 breast. Particulars: 10 µM unless noted.
For the next assay, the system named is RXF 393 renal. Conditions: 10 µM unless noted.
Another assay deals with SF-268 CNS. Conditions: 10 µM unless noted.
A further assay deals with SF-295 CNS. Conditions: 10 µM unless noted.
Another assay has as its system SF-539 CNS. Particulars: 10 µM unless noted.
Another assay concerns UACC-257 melanoma. Conditions: 10 µM.
The next assay deals with M14 melanoma. Conditions: 10 µM unless noted.

About 83,000 compounds went through this panel and 20% of them were active in at least one assay; those are over-represented in the sample as a whole.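 Growth was measured after 48 h exposure to one concentration of compound in 96-well plates. Values under 10 count as active.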 A number with no mark means an inactive call. The source made the active and inactive calls.

For the compound `CCOC(=O)CC(C#N)(CC(=O)OCC)C(=O)OCC`, the growth in the assay on DU-145 prostate is 113%; in the assay with K-562 leukemia, 111%; with MALME-3M melanoma it was 127%; in the assay on MDA-MB-231 breast it was 101%; in the assay on RXF 393 renal, 99.6%; in the assay with SF-268 CNS, 111%. Moreover, the growth was 101% in the assay on SF-295 CNS, 107% with SF-539 CNS and 73.9% with UACC-257 melanoma.

`Cc1ccc(Cn2c(-c3nonc3N)nc3ccccc32)cc1`: the growth in the assay with DU-145 prostate was 100%; with K-562 leukemia it was 12.9%; in the assay with MALME-3M melanoma, 81.6%; in the assay on MDA-MB-231 breast, 83.5%; in the assay on RXF 393 renal, 82.1%; in the assay on SF-268 CNS, 81.5%. In addition, the growth is 82.3% with SF-295 CNS, 80.4% with SF-539 CNS, 89.6% in the assay on UACC-257 melanoma and 66.4% in the assay on M14 melanoma.

As to `COc1ccc(-c2nc3sccn3c2-c2ccnc(NCCCNS(=O)(=O)c3ccc(F)cc3)n2)cc1`, the growth in the assay with DU-145 prostate was 10.9%; with K-562 leukemia, 14.2%; with MALME-3M melanoma it was 12.7%; with MDA-MB-231 breast, 43.2%; in the assay on RXF 393 renal, 52.9%; with SF-268 CNS it was 17.2%. Besides, the growth in the assay on SF-295 CNS was 12.9%; with SF-539 CNS, 28.4%; in the assay on UACC-257 melanoma, 26.1%.

With `C=C1C(=O)O[C@H]2[C@H](O)[C@@H](C)CCC/C(C)=C/CC[C@@]3(C)O[C@@H]3C[C@@H]12`, the growth in the assay with DU-145 prostate is 99.4%; in the assay with K-562 leukemia it was 79.2%; in the assay on MALME-3M melanoma, 72%; with MDA-MB-231 breast it was 77.9%; in the assay with RXF 393 renal it was 53.1%; with SF-268 CNS it was 96.1%. In addition, the growth in the assay on SF-295 CNS was 89.4%; in the assay with SF-539 CNS, 84.2%; in the assay on UACC-257 melanoma, 56.9%; in the assay on M14 melanoma, 92.8%.

On to `Nc1c(C(=O)Nc2cccc(C(F)(F)F)c2)sc2nc3c(cc12)CCCCC3`, for which the growth with DU-145 prostate was 44.1%; in the assay on K-562 leukemia, 36.9%; in the assay with MALME-3M melanoma it was -20.4% (active); in the assay with MDA-MB-231 breast it was -29.5% (active); with RXF 393 renal, -20.7% (active); in the assay with SF-268 CNS, 25.8%. The growth with SF-295 CNS was 11.7%; in the assay on SF-539 CNS it was -63.3% (active); in the assay with UACC-257 melanoma it was 18.6%.

Take `CC(C)CCN(CCCNc1c2c(nc3ccccc13)CCCC2)CCC(C)C`: the growth was 86.3% in the assay with DU-145 prostate; 31.4% with K-562 leukemia; 84.9% with MALME-3M melanoma; 24.5% in the assay on MDA-MB-231 breast; 81.9% in the assay on RXF 393 renal; 89.4% with SF-268 CNS. Besides, the growth was 80.1% with SF-295 CNS, 88.2% in the assay on SF-539 CNS, 94.5% in the assay with UACC-257 melanoma and 35.9% with M14 melanoma.

For `O=C(CNc1c(Cl)cccc1Cl)Nc1ccc(-c2nc3ccccc3s2)cc1`, the growth in the assay with DU-145 prostate is 85.7%; in the assay on K-562 leukemia it was 10.5%; with MALME-3M melanoma, -50% (active); in the assay with MDA-MB-231 breast, 56.9%; in the assay on RXF 393 renal it was 86.6%; with SF-268 CNS, 46.2%. Also, the growth in the assay on SF-295 CNS is 97.4%; in the assay on SF-539 CNS it was 79.9%; with UACC-257 melanoma, 96.5%.

With `COc1cc(Cn2c(-c3nonc3N)nc3ccccc32)ccc1C`, the growth in the assay on DU-145 prostate was 13.8%; with K-562 leukemia it was 10.4%; in the assay on MALME-3M melanoma, 80.7%; in the assay with MDA-MB-231 breast, 22.3%; in the assay with RXF 393 renal it was -8.35% (active); in the assay on SF-268 CNS, 40.3%. Also, the growth was 26% with SF-295 CNS, -32.8% (active) in the assay on SF-539 CNS and 65.2% in the assay on UACC-257 melanoma.

As to `CCNCc1ccncc1`, the growth in the assay with DU-145 prostate was 108%; in the assay on K-562 leukemia it was 94.5%; with MALME-3M melanoma, 101%; in the assay with MDA-MB-231 breast, 114%; in the assay on RXF 393 renal, 112%; in the assay with SF-268 CNS it was 106%. The growth with SF-295 CNS is 102%; with SF-539 CNS, 103%; with UACC-257 melanoma it was 96.3%; in the assay on M14 melanoma, 94.5%.

Turning to `O=C1CCC(=O)N1Cc1ccccc1`, the growth was 105% in the assay with DU-145 prostate; 108% with K-562 leukemia; 110% with MALME-3M melanoma; 98% in the assay on MDA-MB-231 breast; 87% in the assay on RXF 393 renal; 94.7% with SF-268 CNS. Also, the results for the growth in the assay on SF-295 CNS and in the assay with SF-539 CNS were 102% and 105%, respectively.

For `C=C1C(=O)O[C@H]2[C@H]1CC/C(COC(=O)NCc1ccc(OC)cc1)=C\CC[C@@]1(C)O[C@@H]21`, the growth in the assay on DU-145 prostate is 33.5%; in the assay with K-562 leukemia, 14%; in the assay with MALME-3M melanoma, 98.3%; with MDA-MB-231 breast, 60.9%; in the assay on RXF 393 renal, 15%; with SF-268 CNS, 55.5%. The figures for the growth in the assay on SF-295 CNS and in the assay on SF-539 CNS were 96.2% and 50.2%, respectively.

`CCC(C)NCC(=O)O` (configuration not stated): the growth in the assay with DU-145 prostate was 115%; with K-562 leukemia, 96.3%; in the assay on MALME-3M melanoma, 105%; in the assay on MDA-MB-231 breast, 111%; in the assay on RXF 393 renal it was 103%; in the assay with SF-268 CNS, 107%. The growth is 92.4% with SF-295 CNS, 92.7% with SF-539 CNS and 112% in the assay on UACC-257 melanoma.

With `COC(=O)c1cc(-c2cccs2)c(C#N)c(N)c1C#N`, the growth in the assay on DU-145 prostate was 109%; in the assay with K-562 leukemia, 104%; in the assay with MALME-3M melanoma, 116%; in the assay on MDA-MB-231 breast, 94.3%; in the assay with RXF 393 renal, 108%; in the assay with SF-268 CNS it was 99.5%. Further, the growth was 103% in the assay on SF-295 CNS, 101% in the assay with SF-539 CNS and 100% in the assay with UACC-257 melanoma.

On to `CC1=C(C#N)C(C)(C)C(C#N)=C(C)N1`, for which the growth was 106% with DU-145 prostate; 99.4% in the assay with K-562 leukemia; 109% in the assay with MALME-3M melanoma; 104% with MDA-MB-231 breast; 117% with RXF 393 renal; 100% in the assay with SF-268 CNS. Also, the growth with SF-295 CNS was 96.1%; with SF-539 CNS it was 99.3%; in the assay with UACC-257 melanoma it was 103%.

In the case of `Cn1cc(C=O)c2ccccc21`, the growth was 111% in the assay with DU-145 prostate; 95.4% in the assay with K-562 leukemia; 87.9% with MALME-3M melanoma; 104% in the assay on MDA-MB-231 breast; 105% in the assay on RXF 393 renal; 101% in the assay with SF-268 CNS. For the same compound, the growth with SF-295 CNS was 107%; with SF-539 CNS, 97.6%; in the assay with UACC-257 melanoma, 105%.
